About 79,000 compounds went through this panel and 15% of them were active in at least one assay; those are over-represented in the sample as a whole. Activity calls are given as the source filed them. Cut-off read from the data, not from the text of the source: active = growth inhibition above about 70%; inactive = the rest.
How the values were obtained:
[1] = NCI Yeast Anticancer Drug Screen. Data for the wt1 strain (AID 149);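 note: 0% = growth of vehicle-treated wt1 cultures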; conditions: S. cerevisiae wt1 strain (SPY 50644) growth inhibition, active compounds read high
Method in brief: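 Using yeast strain wt1, compound-induced growth inhibition was determined against vehicle-treated cultures.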

[2] = NCI Yeast Anticancer Drug Screen. Data for the rad50 strain (AID 155);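 note: 0% = growth of vehicle-only cultures of the same strain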; conditions: S. cerevisiae rad50 strain growth inhibition, active compounds read high
Method in brief: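 Relative growth inhibition (compound vs vehicle) was measured in yeast with a defined repair-gene alteration.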

[3] = NCI Yeast Anticancer Drug Screen. Data for the mec2-1 strain (AID 157); conditions: S. cerevisiae mec2-1 strain, active compounds read high
Method in brief: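 Mutant yeast (mec2-1) grown with compound; growth inhibition relative to vehicle control reported.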

[4] = NCI Yeast Anticancer Drug Screen. Data for the rad14 strain (AID 159);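 note: 0% = growth of vehicle-treated control cultures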; conditions: S. cerevisiae rad14 strain growth inhibition, active compounds read high
Method in brief: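 Screen for anticancer potential: a yeast strain altered in DNA damage repair is grown with compound, and reduced growth is quantified against vehicle controls.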

[5] = NCI Yeast Anticancer Drug Screen. Data for the sgs1 mgt1 strain (AID 161);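 note: 0% = growth of cultures given vehicle only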; conditions: S. cerevisiae sgs1 mgt1 strain, active compounds read high
Method in brief: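 Yeast cells carrying a defined DNA-repair defect were exposed to test compounds. Growth inhibition was measured relative to vehicle-treated controls.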

[6] = NCI Yeast Anticancer Drug Screen. Data for the CLN2oe strain (AID 163);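 note: 0% = growth of vehicle-only control cultures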; conditions: S. cerevisiae CLN2oe strain, active compounds read high
Method in brief: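 Compounds are applied to yeast harbouring a defined cell-cycle control change; reduced growth compared with vehicle-treated controls gives the value.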

[7] = NCI Yeast Anticancer Drug Screen. Data for the cln2 rad14 strain (AID 165);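 note: 0% = growth equal to vehicle treated cultures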; conditions: S. cerevisiae cln2 rad14 strain, active compounds read high
Method in brief: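 Readout is yeast growth inhibition versus vehicle-treated controls, using a strain with cln2 and rad14 alterations exposed to compound.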

[8] = NCI Yeast Anticancer Drug Screen. Data for the bub3 strain (AID 167); conditions: S. cerevisiae bub3 mutant strain, active compounds read high
Method in brief: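 Screening used yeast with an engineered genetic alteration affecting cell cycle control. Compound-exposed cultures were compared with vehicle cultures, and reduced growth was taken as inhibition.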

[9] = NCI Yeast Anticancer Drug Screen. Data for the mlh1 strain (AID 171);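 note: 0% = growth of vehicle-treated control cultures of the same strain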; conditions: S. cerevisiae mlh1 strain growth inhibition, active compounds read high
Method in brief: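 Measured: yeast growth. Reference: vehicle-treated controls. Organism: strain with a defined alteration affecting DNA damage repair or cell cycle control, treated with compound.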

[10] = NCI Yeast Anticancer Drug Screen. Data for the sgs1 strain (AID 173);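 note: 0% = growth of vehicle-only control cultures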; conditions: S. cerevisiae sgs1 mutant, active compounds read high
Method in brief: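 Each compound was added to cultures of the altered yeast strain. Growth was recorded, and inhibition was derived by comparison with vehicle controls.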

[11] = NCI Yeast Anticancer Drug Screen. Data for the mlh1 rad18 strain (AID 175); conditions: S. cerevisiae mlh1 rad18 strain growth inhibition, active compounds read high
Method in brief: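 Genetically defined yeast (DNA repair-deficient) exposed to compounds; growth inhibition determined relative to vehicle.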

[12] = NCI Yeast Anticancer Drug Screen. Data for the rad18 strain (AID 177); conditions: S. cerevisiae rad18 mutant growth inhibition, active compounds read high
Method in brief: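 Vehicle-treated cultures served as the baseline for scoring compound-induced growth inhibition in DNA-repair-mutant yeast.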

[13] = NCI Yeast Anticancer Drug Screen. Data for the rad50EPP+ strain (AID 151);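 note: 0% = growth of vehicle-treated control cultures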; conditions: S. cerevisiae rad50 mutant strain, active compounds read high
Method in brief: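 Vehicle-normalised growth inhibition; rad50EPP+ yeast strain, altered in DNA damage repair, compound-treated.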

[14] = NCI Yeast Anticancer Drug Screen. Data for the wt2 strain (AID 169);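 note: 0% = growth of vehicle-treated yeast cultures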; conditions: S. cerevisiae wt2 strain growth inhibition, active compounds read high
Method in brief: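 Against vehicle-treated controls, the growth of yeast exposed to each compound was compared, and the inhibition was recorded.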

[15] = NCI Yeast Anticancer Drug Screen. Data for the mgt1 strain (AID 153); conditions: S. cerevisiae mgt1 mutant growth inhibition, active compounds read high
Method in brief: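 Vehicle-normalized growth inhibition is determined in mgt1 yeast, a strain selected for a defined alteration in DNA repair or cell cycle control.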

[16] = at 5.0 µM (retest, dose inferred, filed as 0.5)
[17] = at 50.0 µM (retest, dose inferred, filed as 5.0)

Measured: growth inhibition

COC(=O)C1=C(C)NC(C)=C(C(=O)OCCCN2CCC(c3ccccc3)(c3ccccc3)CC2)C1c1cccc([N+](=O)[O-])c1 (centres undefined)
active: [1]; at 33.0 µM 98% | [1]; at 100.0 µM 94% | [2]; at 11.0 µM 97% | [2]; at 33.0 µM 95% | [2]; [17] 99% | [2]; at 50.0 µM 94.5% | [2]; at 100.0 µM 84% | [3]; at 11.0 µM 98% | [3]; at 33.0 µM 98% | [3]; [17] 98% | [3]; at 50.0 µM 95.9% | [3]; at 100.0 µM 92% | [4]; at 3.7 µM 76% | [4]; at 11.0 µM 99% | [4]; at 33.0 µM 98% | [4]; at 100.0 µM 89% | [5]; [17] 98% | [5]; at 50.0 µM 94% | [6]; at 11.0 µM 96% | [6]; at 33.0 µM 98% | [6]; at 100.0 µM 84% | [7]; [17] 98% | [7]; at 50.0 µM 94.2% | [8]; at 11.0 µM 83% | [8]; at 33.0 µM 98% | [8]; [17] 97% | [8]; at 50.0 µM 97% | [8]; at 100.0 µM 90% | [9]; at 11.0 µM 98% | [9]; at 33.0 µM 98% | [9]; at 100.0 µM 92% | [10]; at 11.0 µM 97% | [10]; at 33.0 µM 98% | [10]; at 100.0 µM 91% | [11]; [16] 74% | [11]; [17] 98% | [11]; at 50.0 µM 92.7% | [12]; at 11.0 µM 94% | [12]; at 33.0 µM 97% | [12]; at 100.0 µM 88%
inactive: [1]; at 1.2 µM -3% | [1]; at 3.7 µM -5% | [1]; at 11.0 µM 69% | [2]; at 1.2 µM 1% | [2]; at 3.7 µM 48% | [2]; [16] 37% | [3]; at 1.2 µM -1% | [3]; at 3.7 µM 16% | [3]; [16] 9% | [4]; at 1.2 µM 20% | [5]; [16] 50% | [6]; at 1.2 µM -3% | [6]; at 3.7 µM 21% | [7]; [16] 14% | [8]; at 1.2 µM 11% | [8]; at 3.7 µM 16% | [8]; [16] 42% | [9]; at 1.2 µM 1% | [9]; at 3.7 µM 51% | [10]; at 1.2 µM -3% | [10]; at 3.7 µM 23% | [12]; at 1.2 µM -7% | [12]; at 3.7 µM 9%

CC(=O)OCc1ccc(O)c(C=O)c1
inactive: [1]; at 1.2 µM -26% | [1]; at 3.7 µM -4% | [1]; at 11.0 µM -23% | [1]; at 33.0 µM 8% | [1]; at 100.0 µM 18% | [13]; at 1.2 µM -6% | [13]; at 3.7 µM -2% | [13]; at 11.0 µM -10% | [13]; at 33.0 µM 14% | [13]; at 100.0 µM 60% | [2]; at 1.2 µM -5% | [2]; at 3.7 µM -20% | [2]; [16] 16% | [2]; at 11.0 µM 10% | [2]; at 33.0 µM 6% | [2]; [17] 66% | [2]; at 100.0 µM 59% | [3]; at 1.2 µM -13% | [3]; at 3.7 µM -13% | [3]; [16] 0% | [3]; at 11.0 µM -29% | [3]; at 33.0 µM -11% | [3]; [17] 41% | [3]; at 50.0 µM 56.9% | [3]; at 100.0 µM 35% | [4]; at 1.2 µM -5% | [4]; at 3.7 µM -2% | [4]; at 11.0 µM 2% | [4]; at 33.0 µM 14% | [5]; [16] 36% | [5]; at 50.0 µM 62.5% | [6]; at 1.2 µM -5% | [6]; at 3.7 µM 1% | [6]; at 11.0 µM 11% | [6]; at 33.0 µM -12% | [6]; at 100.0 µM -2% | [7]; [16] 15% | [7]; [17] 30% | [7]; at 50.0 µM 49.7% | [8]; at 1.2 µM -7% | [8]; at 3.7 µM -7% | [8]; [16] 25% | [8]; at 11.0 µM -7% | [8]; at 33.0 µM -8% | [8]; at 50.0 µM 2.85% | [8]; at 100.0 µM -11% | [14]; at 1.2 µM -36% | [14]; at 3.7 µM -30% | [14]; at 11.0 µM -28% | [14]; at 33.0 µM -11% | [14]; at 100.0 µM 32% | [9]; at 1.2 µM 0% | [9]; at 3.7 µM -7% | [9]; at 11.0 µM -5% | [9]; at 33.0 µM 24% | [9]; at 100.0 µM 30% | [10]; at 1.2 µM -11% | [10]; at 3.7 µM -5% | [10]; at 11.0 µM 10% | [10]; at 33.0 µM 34% | [10]; at 100.0 µM 63% | [11]; [16] 26% | [11]; [17] 61% | [11]; at 50.0 µM 48.7% | [12]; at 1.2 µM -13% | [12]; at 3.7 µM 9% | [12]; at 11.0 µM 54%
active: [2]; at 50.0 µM 77.5% | [4]; at 100.0 µM 81% | [5]; [17] 89% | [8]; [17] 82% | [12]; at 33.0 µM 83% | [12]; at 100.0 µM 89%

CCN(CC)CCNc1ccc([N+](=O)[O-])c2nc3ccc(OC)cc3c(N)c12
inactive: [1]; at 1.2 µM -8% | [1]; at 3.7 µM -14% | [1]; at 11.0 µM -17% | [1]; at 33.0 µM -6% | [1]; at 100.0 µM 54% | [13]; at 1.2 µM 11% | [13]; at 3.7 µM 7% | [13]; at 11.0 µM 30% | [13]; at 33.0 µM 69% | [15]; at 1.2 µM -20% | [15]; at 3.7 µM -20% | [15]; at 11.0 µM -16% | [15]; at 33.0 µM 15% | [2]; at 1.2 µM -3% | [2]; at 3.7 µM -2% | [2]; [16] 13% | [2]; at 11.0 µM 35% | [2]; at 50.0 µM 48.4% | [3]; at 1.2 µM -24% | [3]; at 3.7 µM -19% | [3]; [16] -5% | [3]; at 11.0 µM -8% | [3]; at 33.0 µM 5% | [3]; [17] 21% | [3]; at 50.0 µM -26.1% | [3]; at 100.0 µM 42% | [4]; at 1.2 µM -34% | [4]; at 3.7 µM -29% | [4]; at 11.0 µM -19% | [4]; at 33.0 µM 28% | [5]; [16] -12% | [5]; [17] 48% | [5]; at 50.0 µM 58.4% | [6]; at 1.2 µM 10% | [6]; at 3.7 µM 15% | [6]; at 11.0 µM 22% | [6]; at 33.0 µM 25% | [6]; at 100.0 µM 64% | [7]; [16] 3% | [7]; [17] 33% | [7]; at 50.0 µM 6.25% | [8]; at 1.2 µM -23% | [8]; at 3.7 µM -16% | [8]; [16] -24% | [8]; at 11.0 µM -36% | [8]; at 33.0 µM -17% | [8]; [17] 18% | [8]; at 50.0 µM -0.6% | [8]; at 100.0 µM 64% | [14]; at 1.2 µM 15% | [14]; at 3.7 µM 6% | [14]; at 11.0 µM 10% | [14]; at 33.0 µM 28% | [9]; at 1.2 µM -2% | [9]; at 3.7 µM 4% | [9]; at 11.0 µM 5% | [9]; at 33.0 µM 27% | [10]; at 1.2 µM -8% | [10]; at 3.7 µM -9% | [10]; at 11.0 µM -16% | [10]; at 33.0 µM 10% | [11]; [16] -22% | [11]; at 50.0 µM 68%
active: [13]; at 100.0 µM 79% | [15]; at 100.0 µM 73% | [2]; at 33.0 µM 79% | [2]; [17] 89% | [2]; at 100.0 µM 93% | [4]; at 100.0 µM 88% | [14]; at 100.0 µM 70% | [9]; at 100.0 µM 85% | [10]; at 100.0 µM 82% | [11]; [17] 86%
